Assay outcomes deposited in PubChem BioAssay by National Center for Advancing Translational Sciences (NCATS).
Hits are enriched below; roughly 14% of the tested compounds scored in any of these assays.
Lassa entry inh: Lassa virus entry inhibition. Lassa virus pseudotype entry inhibition, cell reporter. Potency, µM (series often up to 37.9 µM), without a hit: top-dose activity change, negative = inhibition, usual class: inhibitors. 300,000 tested, 1.2% active. AID 540256; calls by dose curve; tested in HEK293 cells; further: potency means the concentration at half of the fitted maximal effect; nearly all actives have a fitted effect of over 50% in size
Pf growth 96h: inhibits malaria parasite growth, 96 h; P. falciparum luciferase reporter growth, 96 h; Potency, µM (titrated, usually from 28.7 µM), for inactives: at the top dose activity change, negative = inhibition, usual class: inhibitors; 320,000 tested, 6.9% active; further: potency means the concentration at half of the fitted maximal effect
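Readout is luminescence from an integrated firefly luciferase in P. falciparum. Red cells, 2% hematocrit and 0.05% parasitemia final, were cultured with compound through two parasite generations (96 hours) at 37 C, 5% CO2.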
HCMV antiviral: blocks human cytomegalovirus replication; 410,000 tested, 4.5% active; activity change, negative = inhibition, % at 57.5 µM; HFF cells, HCMV-luciferase reporter, 72 h; hits give low values; AID 1259415; in the data active means activity change below about -60%; inconclusive means no clear call, values can overlap the other calls; inactive means above about -39%
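Cell-based, HFFs, 1000 cells/well, 16 h 37C; cpds in DMSO + HCMV-luc, MOI 1 PFU/cell; 72 h 37C; OneGlo luminescence after 5 min RT; norm. to buffer vs Salinomycin 10uM.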
HCV inh: HCV inhibition | Huh7.5.1 HCVcc-Cre infection, luciferase reporter, 44 h | Potency, µM (top dose mostly 41.8 µM), without a hit: at the highest dose activity change, negative = inhibition, actives largely listed as inhibitors | 340,000 tested, 3.4% active | AID 651820; further: potency means the concentration at half of the fitted maximal effect
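After 44 h co-culture of compound, cells and HCVcc-Cre (~0.5 moi), substrate is added for 15 min at room temperature and luciferase measured over 15 sec. Cells were seeded at 1,000/well and pre-cultured 4 h.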
Pf growth 48h: P. falciparum growth inhibition at 48 hours (one generation). P. falciparum luciferase growth in erythrocytes, 48 h. Potency, µM (series often up to 28.7 µM), without a hit: at the highest dose activity change, negative = inhibition, most hits filed as inhibitors. 310,000 tested, 5.9% active; further: potency means the concentration at half of the fitted maximal effect
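First compound was added to culture medium, then infected red cells at 0.1% parasitemia and 2% hematocrit (final). After incubation at 37 C under 5% CO2, luciferase detection reagent was dispensed and light output recorded.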
Marburg entry inh: Marburg virus entry inhibition; Marburg virus pseudotyped entry inhibition, cell reporter; Potency, µM (doses to about 37.8 µM), without a hit: top-dose activity change, negative = inhibition, hits mostly inhibitors; 300,000 tested, 1.8% active; calls by dose curve; tested in HEK293 cells; further: potency means the concentration at half of the fitted maximal effect
* marks the source's active call; other numbers are inactive results; ? = inconclusive; . = not tested or not shown; [ ] = dose if it differs, or a comment. Unless noted, the call rests on the fitted dose curve; in most records, active means well fitted inhibition curve with a large enough effect; inconclusive means small, poorly fitted or top-dose-only effect, or another doubt; inactive means no such curve, though single readings can be large or run the other way. On the % scale 0 is the no-effect control and ±100 the full control effect.

SMILES | Lassa entry inh | Pf growth 96h | HCMV antiviral | HCV inh | Pf growth 48h | Marburg entry inh
CCOc1ccc(S(=O)(=O)N2CCC(C(=O)NCc3ccco3)CC2)cc1 | -11% | 56% | 30 | -12% | 9.3µM* | -1%
COc1cc(Nc2ccccc2Cl)c([N+](=O)[O-])nc1[N+](=O)[O-] | ? | 15µM* | 9 | ? | . | ?
C=C(C)C[C@@]1(c2ccccc2)Oc2ccccc2C2=NCCN=C21 | . | . | . | . | . | -21%[14.2 µM]
C[C@H](NC(=O)c1nc[nH]c1C(=O)N[C@@H](Cc1ccccc1)C(=O)OC(C)(C)C)c1ccccc1 | . | ? | 6 | ? | 3.3µM* | .
Cc1ccc(C)c(Nc2nc3ccccc3[nH]2)c1 | -10%[46.1 µM] | . | 1 | ? | . | ?
COc1cccc(CNC(=O)C2CCN(S(=O)(=O)c3ccc4c(c3)C(C)(C)C(=O)N4C)CC2)c1 | . | . | 27 | . | . | .
N=c1c2ccccc2nnn1-c1ccc(C(F)(F)F)cc1 | 13% | ? | ? | 13% | 0.29µM* | -8%[46.1 µM]
CCOC(=O)N1CCC(C(=O)NNC(=O)c2ccc(Cl)cc2Cl)CC1 | . | 10µM* | -9 | 11% | 17% | .
COc1ccc(-c2oc3c(c2C#CC(C)(C)O)C(OCCO)CC3)cc1 (stereo not drawn) | . | . | 0 | . | . | .
Cc1cc(C)n2cc(CSc3nnnn3-c3ccccc3)nc2n1 | -3% | 8.3µM* | -71* | 13% | -22% | 1%
Cc1ccc(NC(=O)c2oc3ccc(S(=O)(=O)N(C)C4CCCCC4)cc3c2C)c(C)c1 | 4%[46.1 µM] | . | ? | . | . | .
Cc1ccc(N(CC(C)C)S(=O)(=O)c2nnc(NC(=O)c3cccs3)s2)cc1 | 14%[46.1 µM] | . | 14 | . | . | .
N#C/C(=C\c1ccc(-c2ccccc2C(=O)O)o1)c1nc2ccccc2[nH]1 | 18%[46.1 µM] | ? | -15 | -7% | . | 10%[46.1 µM]
CSc1nnc(NC(=O)c2nc(S(=O)(=O)Cc3ccccc3F)ncc2Cl)s1 | ? | ? | -96* | ? | 14% | ?
CCCn1cc(S(=O)(=O)CC(=O)Nc2ccc(OCC)cc2)c2ccccc21 | -9% | 20% | 20 | ? | 13µM* | -24%
Cc1cc(SCC#N)n2nc(C)c(-c3ccccc3)c2n1 | -18% | 193% | -73* | ? | -10% | -15%
CCC1CCc2sc(C(=O)NC3CCN(Cc4ccccc4)CC3)cc2C1 (stereo not drawn) | ? | ? | ? | 10µM* | ? | ?
CCC(C(=O)NCCc1ccccc1)n1nc(C)n2c(cc3sccc32)c1=O (stereo not drawn) | . | . | -8 | . | . | 4%[46.1 µM]
CCN(CC)c1ccc(NC(=O)COc2ccccc2C)cc1S(=O)(=O)Nc1ccccc1OC | ? | ? | ? | ? | 9.3µM* | ?
CCN(CC)C(=O)c1cc2c(=O)n3cccc(C)c3nc2s1 | 16% | 5% | 109 | -18% | 20% | ?
Cc1cccc(C)c1NC(=O)CSCc1cnn(-c2ccccc2)c1-n1cccc1 | -13%[46.1 µM] | . | -32 | . | . | ?
CCOc1ccccc1NC(=O)CCSc1nc2n[nH]c(C)c2c(=N)n1-c1ccccc1Cl | -18% | 115% | -18 | ? | 12µM* | ?
CC1CCC(NC(=O)c2ccc3c(c2)N(Cc2ccccc2F)C(=O)c2ccccc2S3=O)CC1 (stereo not drawn) | -12%[46.1 µM] | . | -14 | . | . | -28%[46.1 µM]
CCCCC[C@H](O)/C=C\[C@H]1[C@H](C/C=C\CCCC(=O)O)[C@@H](O)C[C@H]1O (tested in a mixture with another compound) | . | ? | . | . | -7%[12.8 µM] | .
CCN(CC)CC(O)CN1c2ccccc2Sc2ccccc21 (stereo not drawn) | ? | ? | . | 22µM* | -4% | 3.2µM*
CCCC1=Nc2cc(C(=O)NCCc3ccccc3)ccc2Sc2ccc(C)cc21 | -11%[46.1 µM] | . | -67* | . | . | ?
CCOC(=O)c1cnc(-n2nc(C)cc2C)nc1NNc1nc(C)cc(C)n1 | . | 2.9µM* | -21 | ? | 0.59µM* | .
COc1ccccc1NS(=O)(=O)c1cc(NC(=O)c2ccc(NC(C)=O)cc2)ccc1N1CCOCC1 | ? | . | -8 | ? | . | -4%
